Screening results deposited in PubChem BioAssay by National Center for Advancing Translational Sciences (NCATS).
G9a inh: blocks human histone lysine methyltransferase G9a; Potency, µM (doses to about 102 µM), most hits filed as inhibitors; 350,000 tested, 8.8% active; G9a H3K9 monomethylation, AlphaScreen, 2 h; AID 504332; Q96KQ7; also: nearly all actives have a fitted effect of over 75% in size
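Methyltransferase reactions run at room temperature for 2 h (20 nM enzyme, 500 nM biotin-H3K9 peptide, 20 uM SAM) after a 15 min compound preincubation; product detected by AlphaScreen beads and anti-H3K9me1 antibody.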
L3MBTL1 block: blocks human L3MBTL1; AlphaScreen L3MBTL1–H3K9me1 peptide binding; Q9Y468; Potency, µM (highest dose often 57.1 µM), most hits filed as inhibitors; 230,000 tested, 0.66% active; also: nearly all actives have a fitted effect of over 60% in size
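AlphaScreen proximity signal between nickel-chelate acceptor and streptavidin donor beads (final 10 ug/mL) reports binding of 50 nM L3MBTL1 to 75 nM biotin-H3 K9me1 peptide; complex incubated with compounds 30 min at room temperature; cefsulodin titration as control.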
HP1b binding inh: inhibitors of HP1-beta chromodomain binding to methylated histone tails; P83916; AlphaScreen HP1-beta / biotin-H3K9me3 peptide binding; Potency, µM (titrated, usually from 114 µM), most hits filed as inhibitors; 390,000 tested, 0.56% active; AID 540317; also: nearly all actives have a fitted effect of over 70% in size
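HP1-beta protein (50 nM final) preincubated 30 min at room temperature with biotinylated H3(1-18)K9me3 peptide (50 nM) in PBS pH 7.4, 0.01% Tween-20, then compound added for 30 min. AlphaScreen streptavidin donor/nickel chelate acceptor beads (10 ug/mL final), 30 min dark, luminescence read.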
BAZ2B inh: BAZ2B (human) inhibition. AlphaScreen BAZ2B-H3K14Ac peptide displacement. 360,000 tested, 4.4% active. Potency, µM (highest dose often 114 µM), usual class: inhibitors. AID 504333; also: nearly all actives have a fitted effect of over 60% in size
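Multi-concentration screen (max 110 uM) measuring displacement of acetylated histone H3 peptide from BAZ2B by AlphaScreen, using 50 nM protein, 50 nM peptide and 10 ug/mL streptavidin donor plus Ni-chelate acceptor beads.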
JMJD2A Tudor: blocks the human JMJD2A Tudor domain. AlphaScreen JMJD2A-Tudor / H3K4me3 peptide binding. O75164. Potency, µM (doses to about 114 µM), most hits filed as inhibitors. 390,000 tested, 4.4% active; also: nearly all actives have a fitted effect of over 50% in size
Numbers stand for hits; - = inactive; ? = inconclusive; . = no result given; [ ] = dose if it differs, or a comment. Sampled rows, rich in hits. Any-hit rate of the full collection: about 11%. Calls follow the shape of the dose curve; as a rule, active = well fitted inhibition curve with a large enough effect; inconclusive = small, poorly fitted or top-dose-only effect; inactive = no such curve, though single readings can be large or run the other way.

SMILES	G9a inh	L3MBTL1 block	HP1b binding inh	BAZ2B inh	JMJD2A Tudor
CN1CCN(CC#CCC(O)(c2ccccc2)c2ccccc2)CC1	71µM	-	-	-	-
CCOC(=O)C1=C(C)NC2=C(C(=O)CC(C)(C)C2)C1c1ccc(N(C)C)cc1 (stereo unspecified)	?	-[11.4 µM]	-	-	-
Cc1ccc(/C=C/C(=O)N2CCN(Cc3ccccc3)CC2)o1	3.98µM	-	-	?	-
CCN(Cc1ccccc1)c1ccc(/C=N/NS(=O)(=O)c2ccc(C)c([N+](=O)[O-])c2)cc1	8.91µM	-	?	?	?
O=C(O)CCCCCn1c(O)c(C=C2N=c3ccccc3=N2)sc1=S	8.91µM	-	-	50.1µM	-
COc1ccc(-c2nc(CSCC(=O)NCCC(C)C)c(C)o2)cc1OC	-	.	-	-	-
COc1cc(/C=C2\N=C3CCCCCN3C2=O)ccc1O	?	.	-	-	-
CC(C)n1cnc2c(=S)nc[nH]c21	0.79µM	-	-	50µM	?
CC(=O)N1CCCc2cc(S(=O)(=O)Nc3ccc(C)c(C)c3)ccc21	.	.	.	.	-
CC(C)n1c(-c2ccco2)csc1=Nc1cccnc1	13µM	-	?	28µM	56µM
COc1ccc(C(=O)N2CCN(c3ncccn3)CC2)cc1	-	.	-	-	-
N#CN=c1snc(-c2ccccc2)n1-c1ccc(Cl)cc1	.	.	-	.	-
CCOc1ccc(NC(=O)c2cc(=O)[nH]c3ccccc23)cc1	.	-	-	56µM	-
Cc1ccc(Nc2nnc(SCC(=O)NC3CCCc4ccccc43)s2)cc1 (stereo unspecified)	79.4µM	-	-	-	-
Cc1cc(C)n(-c2nc3ccccc3nc2Nc2ccc3c(c2)OCO3)n1	-	-	-	-	-
COc1ccc(CCNC(=O)/C=C/c2ccco2)cc1OC	14µM	-	-	-	-
Cc1ccc(-c2csc(N/N=C/c3ccco3)n2)cc1	?	-	-	?	50.1µM
CCOC(=O)c1ccc(NCc2ccc(N(C)C)cc2)cc1	10µM	?	-	11µM	?
CCOc1ccc2c(c1)C(C)=CC(C)(C)N2S(=O)(=O)c1ccc(F)cc1	-	-	-	-	-
CC(=O)Nc1ccc(C2Nc3c(C)cc(C)cc3-c3cc(C)nn32)cc1 (stereo unspecified)	-	.	-	-	-
O=[N+]([O-])c1ccc(CN2CCOCCOCCN(Cc3ccc([N+](=O)[O-])cc3)CCOCC2)cc1	?	-	-	?	?
O=c1c2ccccc2nc(-c2cccc(Cl)c2)n1O	-	-	-	?	?
CCOC(=O)/C(=N/Nc1ccc(OC)cc1)N1CCCc2ccccc21	22µM	-	71µM	28µM	?
CCOc1ccccc1OCCOc1ccccc1OC(C)C	-	.	-	-	-
COc1ccccc1CN1CCNC(=O)C1CC(=O)NCCCn1cccn1 (stereo unspecified)	-	-	-	-	-
SMILES	G9a inh	L3MBTL1 block	HP1b binding inh	BAZ2B inh	JMJD2A Tudor
CC(C)CC(=O)NCC(c1ccc2c(c1)OCO2)N1CCN(c2ccccc2F)CC1 (stereo unspecified)	-	.	-	-	-
CCOc1ccccc1CNC(=O)CCCn1nc(C)c2sc3ccccc3c2c1=O	?	.	-	-	-
O=c1cc(-c2ccc(O)cc2)oc2c(O)c(O)c(O)c(O)c12	20µM	3.2µM	?	45µM	40µM
Cc1ccsc1C(=O)N(CC(C)C)c1c(N)n(Cc2ccccc2)c(=O)[nH]c1=O	-	.	-	-	-
Fc1ccc(-c2nc(-c3cccs3)[nH]c2-c2ccc(F)cc2)cc1	?	-	-	45µM	?
CCOC(=O)C1=C(C)NC(=O)NC1c1ccco1 (stereo unspecified)	-[12.7 µM]	?	-	79µM	?
Clc1ccc2c(N3CCCC3)ccnc2c1	-	-	-	-	-
Nn1c(SCc2cn3cc(Cl)ccc3n2)nnc1-c1ccncc1	45µM	-	-	-	-
CCc1nnc(NC(=O)CSc2nnc(-c3cc4ccccc4cc3O)n2CC)s1	28µM	-	-	-	-
CC(=O)Nc1ccccc1OCc1cc(=O)n2c(C)csc2n1	-	.	-	-	-
c1ccc(Cc2nnc3sc(-c4cccs4)nn23)cc1	2.2µM	-	-	-	-
COc1ccc(CN2CCN(Cc3ccc4cc(F)ccc4n3)CC2CCO)c(C)c1C (stereo unspecified)	50µM	-	-	-	-
Cc1nc2ccc(NC(=O)c3cc([N+](=O)[O-])cc([N+](=O)[O-])c3Cl)cc2s1	6.31µM	-	?	?	56.2µM
C=CCn1c(SCC(C)=O)nnc1-c1cc(-c2ccccc2)sc1N	11.2µM	-	-	?	?
Cc1ccc(S(=O)(=O)NC(C)c2ccccc2)cc1[N+](=O)[O-] (stereo unspecified)	-	-	-	-	-
CCN1CCN(c2ccc(S(=O)(=O)N3CCCCC3)cc2NC(=O)c2cccc(Cl)c2)CC1	31.6µM	-	-	?	?
c1ccc(COc2ccc(-c3sc(Nc4ccccc4)n[n+]3-c3ccccc3)cc2)cc1	22µM	-	.	45µM	.
O=C(c1ccc(=O)[nH]c1)N1CCN(S(=O)(=O)c2ccc3ccccc3c2)CC1	-	-	-	-	-
COC(=O)/C(=N/Nc1ccccc1C)N1CCCc2ccccc21	35µM	-	-	-	-
CCOc1ccc(C(=O)CCC(=O)O)cc1	-	-	-	-	-
C#CCOCCOCCOCCNc1nc(N2CCN(C(=O)[C@H](Cc3cc4ccccc4[nH]3)n3cc([C@@H](N)C(C)CC)nn3)CC2)nc(N2CCN(C(=O)[C@H](CCCCN)n3cc([C@@H](N)CC(C)C)nn3)CC2)n1 (stereo partly specified)	-[12.7 µM]	-	-	35µM	45µM
Cc1onc(-c2ccccc2)c1C(=O)N/N=C/c1c[nH]c2ccccc12	-	-	45µM	?	?
CCOc1cc(C(=O)N2CC(=O)Nc3ccc(C)cc3C2c2ccccc2)cc(OCC)c1OCC (stereo unspecified)	-	.	-	-	-
N/C(=N\OS(=O)(=O)c1ccccc1)c1ccncc1	-[0.501 µM]	-	-	?	-
Cc1cc(C)nc(N/N=C/c2ccc(Cl)cc2)n1	45µM	-	-	-	-
SMILES	G9a inh	L3MBTL1 block	HP1b binding inh	BAZ2B inh	JMJD2A Tudor
COc1cccc(CNC(=O)c2ccc(-n3c(C)cc4c3CCCC4)cc2)c1	?	.	-	-	-
CSCC[C@H](NC(=O)[C@@H]1Cc2ccccc2CN1)C(=O)Nc1ccc2c(c1)OCCO2	50.1µM	.	-	?	-
O=[N+]([O-])c1cccc(/C=N/N2CCN(c3ccccn3)CC2)c1	32µM	-	?	-	-
COc1ccc(C2CC(c3cccs3)=NN2C(=S)Nc2ccccc2)cc1OC (stereo unspecified)	-	-	-	-	?
CCOC(=O)/C(C#N)=N/Nc1c(C)n(C)n(-c2ccccc2)c1=O	18µM	.	-	79µM	-
Cc1ccc(CC(=O)Nc2nc3c(s2)CCCC3)cc1	50µM	.	-	-	-
N[C@H](C(=O)O)C1C(C(=O)O)C1C(=O)O (stereo partly specified)	-	.	.	.	.
COC(=O)C1=CN(C(C)C)C=C(C(=O)OC)C1c1cccc(OC)c1	-[12.7 µM]	-	-	-	-
CCCc1nc(NCc2ccccc2)c(C#N)c2c1CCCC2	-	-	-	-	-
Fc1ccccc1N1CCN(c2ncnc3onc(-c4cccc(Cl)c4)c23)CC1	-	.	-	-	-
